We go through 40 molecules from PubChem BioAssay (NCI).

Compounds without any hit were thinned out: in the full panel of roughly 83,000, 20% have a hit.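 The endpoint reported here, percent growth, reads 100 for growth as untreated, 0 for no net growth and -100 for all cells dead.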 A number with no mark means an inactive call. Activity calls are given as the source filed them. How the source made its calls: active means growth percent below 10; inactive means the rest.

This assay has as its system HL-60(TB) leukemia. Put plainly: NCI-60 one-dose screen, 48 h (100 = growth as untreated, 0 = no growth, -100 = all killed). To be noted: 10 µM unless noted.
For the molecule `CO[C@H]1C[C@@H]2CC[C@@H](C)[C@@](O)(O2)C(=O)C(=O)N2CCCC[C@H]2C(=O)O[C@H]([C@H](C)C[C@@H]2CC[C@@H](O)[C@H](OC)C2)CC(=O)[C@H](C)/C=C(\C)[C@@H](O)[C@@H](OC)C(=O)[C@H](C)C[C@H](C)\C=C/C=C/C=C/1C`, the growth is 16.5%.

For `CCCCCCCCCCCCCCCCCCOc1ccccc1CC(=O)OCC[N+](CC)(CC)CC`, the growth was -20.7% (active). Regarding `C[C@]12CC[C@@H]3c4cc(O)c(O)cc4CC[C@H]3[C@@H]1CC[C@@H]2O`, the growth is 4.62% (active). With `Cc1cc(N2CCN(CC(=O)Nc3ccc4c(ccn4Cc4ccccc4)c3)CC2)nc(N2CCCCCC2)n1` the figure was 12.1%; with `C[C@@H]1C(=O)N(C[C@H](Cc2ccccc2)NC(=O)OCc2ccccc2)[C@]1(Cc1ccccc1)C(=O)OC(C)(C)C`, 81.5%; with `O=C(O)c1cn(C2CC2)c2cc(N3CCN(Cc4ccc5ccccc5c4O)CC3)c(F)cc2c1=O`, 69.7%. Take `CC1=C(C(=O)OCc2ccccc2)C(c2ccc3c(c2)OCO3)n2c(nc3ccccc32)N1` (stereo not given): the growth was -14.7% (active). On to `C/C(=C(/c1ccc(Cl)cc1)c1ccc(OCCN2CCCCC2)cc1)c1ccccc1`, for which the growth was 61.8%. `O=C(OCc1ccccc1)n1nnc2ccccc21`: the growth is 111%. With `COc1ccccc1-c1ccc2nc(NC(=O)Nc3cc(C(F)(F)F)cc(C(F)(F)F)c3)sc2c1` the figure was -34.5% (active); with `ClC1C2CC(c3ccccc32)C1Cl` (stereo not given), 131%; with `COc1cc(/C=C/c2cc(/C=C/c3ccc(O)c(OC)c3)n(-c3ccccc3)c(=O)n2)ccc1O`, 70.9%.

Consider `O=c1c2cccc3c(N4CCCC4)ccc(c32)c2nc3ccccc3n12`, for which the growth is 72%.

Turning to `Cn1cc(-c2csc(-c3cccc(F)c3)n2)c2cccnc21`, the growth is 2.72% [100 µM] (active). With `FC(F)(F)Oc1ccc2nc3nc4ccc[nH]c4cc3c2c1`, the growth was 73.4%. Consider `CNC(=O)c1cnc(C)nc1-c1cc(C(C)(C)C)c(O)c(C(C)(C)C)c1`, for which the growth was 91.1%. On to `COP(=O)(OC)C(c1ccc(O)cc1)(c1ccc(O)cc1)c1ccc(O)cc1`, for which the growth is 93.4%. As to `C/C(=N\OC(=O)Nc1cccc(Cl)c1)c1ccccc1`, the growth was 110%. Consider `O=C1C=CC(=O)N1c1ccccc1N1C(=O)C=CC1=O`, for which the growth is 31.7%.

Consider `COc1cc(/C=C2\CN(C)C/C(=C\c3cc(CN4CCOCC4)c(O)c(OC)c3)C2=O)cc(CN2CCOCC2)c1O`, for which the growth was 32.6%. For `COc1cc2c(cc1OC(C)=O)C(=O)CCCC2`, the growth was 143%.

For `O=C(CSc1nc2c(n1Nc1ccccc1)-c1ccccc1SC2)Nc1nccs1`, the growth is 102%.

`COc1ccc(Cl)cc1NC(=O)c1cc2c(n1C)-c1nc(NC(=O)C(C)C)sc1CC2`: the growth is 74.7%. Take `CS(=O)(=O)c1ccc(Cl)c([N+](=O)[O-])c1`: the growth is 14%.

On to `CCN(CC)CCCC(C)Nc1c(C)cnc2cc(Cl)c(C)cc12` (stereo not given), for which the growth was 65.9%.

Consider `O=C(Nc1ccc(Cl)cc1)Oc1c(Cl)c(Cl)c(Cl)c(Cl)c1Cl`, for which the growth is 98.5%. For `COC(=O)c1c2c(n3ccc(C)cc13)C(=O)c1ccccc1C2=O`, the growth was 57.6%. Regarding `COc1ccc2[nH]c(=O)c(/C=C/C(=O)c3ccccc3OC)cc2c1`, the growth is -2.46% (active). Turning to `COc1cc2nc(-c3ccc(Cl)cc3)cc(OCCCN3CCC(O)CC3)c2cc1OC`, the growth is 32.9%. Regarding `O=Cc1cc2ccccc2nc1Oc1ccc(C(F)(F)F)cc1`, the growth was 92%. As to `CC(C)=CCC/C(C)=C/CC/C(C)=C/CC/C=C(\C)CC/C=C(\C)CCC(=O)Nc1ccn(C2OC(CO)C(O)C2(F)F)c(=O)n1` (stereo not given), the growth is -21.3% (active).

For `CCN1CCN(Cc2ccc(Cc3ncc(F)c(-c4cc(F)c5nc(C)n(C(C)C)c5c4)n3)nc2)CC1`, the growth was 27.3%. Take `CC1(C)/C(=C\CO)C2CCC1C2` (stereo not given): the growth is 94.1%. Take `O=C(Nc1ncc(Cc2ccccc2Cl)s1)c1cccs1`: the growth was 58.5%.

In the case of `N=C(N)c1ccc(OCCCCCCCCCCOc2ccc(C(=N)N)cc2)cc1`, the growth is -70.1% (active). `O=C1/C(=C/c2ccc3c(c2)OCO3)SC(=S)N1C1c2ccccc2Oc2ccccc21`: the growth was 86.1%. The same measure for `Cc1ccccc1CNc1c2ccccc2nc2ccccc12`: 15.3%.

For the molecule `COC(=O)c1cccc([N+](=O)[O-])c1`, the growth was 121%. On to `Nc1cc(-c2ccc(Cl)cc2)nn1-c1nnc(/C=C/c2ccco2)c(=O)[nH]1`, for which the growth is 52.2%. The same measure for `C=CCOc1ccc(/C(Cl)=N/N=C(\Cl)c2cc(OC)c(OC)c(OC)c2)cc1`: 39.6%.
